13 compounds from article PMC6792352, “Limited Chemical Structural Diversity Found to Modulate Thyroid Hormone Receptor in the Tox21 Chemical Library” (Environmental Health Perspectives, 2019) can be followed below.

Structures are written as SMILES. Where a name gives a salt, the structure may show the parent alone. Read-outs that look alike come from different tables or passages of the source.

The test relates to thyroid hormone receptor (endogenous TRα and TRβ). The arrangement: species or system GH3-TRE-Luc (rat pituitary); GH3-TRE-Luc luciferase reporter, antagonist mode against 1 nM T3, loss of signal, qHTS.
Setting [1] is: read-out: Average AC50 (uM) GH3-TRE-Antag, antagonist mode, 1 nM T3, no GH3 cytotoxicity hit, Average AC50 (uM) GH3-TRE-Antag, 24 h.
Where [2] appears, read: read-out: Average AC50 (uM) GH3-TRE-Antag, antagonist mode, 1 nM T3, no GH3 cytotoxicity hit.

In the case of `CC(C)c1c(C(=O)Nc2ccccc2)c(-c2ccccc2)c(-c2ccc(F)cc2)n1CC[C@@H](O)C[C@@H](O)CC(=O)O` [Atorvastatin calcium], the AC50 under setting [1] is 14.2 µM.

With `Fc1ccc([C@@]2(Cn3cncn3)O[C@@H]2c2ccccc2Cl)cc1` (racemic) [Epoxiconazole], the AC50 under setting [2] stood at 41.2 µM.

Consider `Nc1nc(N)c2nc(-c3ccccc3)c(N)nc2n1` [Triamterene], for which the AC50 under setting [2] came to 39.2 µM.

Consider `C[C@]12CCC(=O)C=C1C=C[C@@H]1[C@@H]2CC[C@@]2(C)[C@H]1CC[C@@]21CCC(=O)O1` [Canrenone], for which the AC50 under setting [2] is 34.1 µM.

Consider `CCCCCCCCCCCCCCNCCO` [Myralact], for which the AC50 under setting [2] stood at 22.8 µM.

As for `CC1(C)[C@H](C(=O)OCc2coc(Cc3ccccc3)c2)[C@@H]1/C=C1\CCSC1=O` [Kadethrin], under setting [2], the AC50 came to 48.4 µM.

For the compound `COC(=O)Nc1ccc(Cl)c(Cl)c1` [Swep], the AC50 under setting [2] is more than 90 µM.

For `O=c1[nH]c2ccc([S+]([O-])CCN3CCC(Cc4ccc(F)cc4)CC3)cc2o1` (stereo not shown) [Besonprodil], under setting [2], the concentration at half-maximal activity (AC50) came to 75.9 µM.

Regarding `CC1(CO)CN(c2ccccc2)NC1=O` (stereo not shown) [4-(Hydroxymethyl)-4-methyl-1-phenylpyrazolidin-3-one], the AC50 under setting [2] worked out at 82.6 µM.

In the case of `O=S(=O)(c1cccc2cnccc12)N1CCCNCC1` [Fasudil hydrochloride], the AC50 under setting [2] was 30.1 µM.

In the case of `CCCCCCn1cc[n+](C)c1` [1-Hexyl-3-methylimidazolium trifluoromethanesulfonate], the AC50 under setting [1] came out at 52.5 µM.

As to `CCCCC(CC)C(=O)OCCOCCOCCOCCOC(=O)C(CC)CCCC` (stereo not shown) [Tetraethylene glycol di(2-ethylhexanoate)], the AC50 under setting [2] came to 82.3 µM.

In the case of `CO[C@@H]1[C@H](OC(=O)NC(=O)CCl)CC[C@]2(CO2)[C@H]1[C@@]1(C)O[C@@H]1CC=C(C)C` [o-(Chloroacetylcarbamoyl)fumagillol], the AC50 under setting [2] is 4.57 µM.
